According to the supplement of paper PMC13380429:

System: Vero E6 infected with SARS-CoV-2
Assay: inhibition of SARS-CoV-2 cytopathic effect; higher = more antiviral protection, active = above 15
Conditions: 48 h

Measured: inhibition of SARS-CoV-2 cytopathic effect

C[C@]12C=CC(=O)C=C1CC[C@@H]1[C@@H]2C(=O)C[C@@]2(C)[C@H]1CC[C@]2(O)C(=O)CO [prednisone]
inactive: 1 nM -1.14% | 8.33 nM -0.26% | 100 nM -3.03% | 833.33 nM -1.05% | 10000 nM 1.02%

CCCCC(=O)O[C@]1(C(=O)CO)CC[C@H]2[C@@H]3CCC4=CC(=O)CC[C@]4(C)[C@H]3[C@@H](O)C[C@@]21C [hydrocortisone-valerate]
inactive: 1 nM -0.15% | 8.33 nM 3.88% | 100 nM 4.88% | 833.33 nM 4.12% | 10000 nM -1.55%

Cc1ccc(-c2cn3c4c(sc3n2)CCCC4)cc1 [pifithrin-cyclic]
inactive: 1 nM -1.71% | 8.33 nM -2.91% | 100 nM 1.98% | 833.33 nM 0.25% | 10000 nM 0.74%

COc1ccc2c3c1O[C@H]1C[C@@H](O)C=C[C@@]31CCN(C)C2 [galantamine]
inactive: 1 nM 0.63% | 8.33 nM 3.15% | 100 nM 2.16% | 833.33 nM 2.11% | 10000 nM 0.3%

O[C@@H]1CO[C@H]2[C@@H]1OC[C@@H]2O [isosorbide]
inactive: 1 nM -0.13% | 8.33 nM 1.81% | 100 nM 1.18% | 833.33 nM 3.22% | 10000 nM 3.05%

CCCC(=O)O[C@]1(C(=O)COC(C)=O)CC[C@H]2[C@@H]3C[C@H](F)C4=CC(=O)C=C[C@]4(C)[C@@]3(F)[C@@H](O)C[C@@]21C [difluprednate]
inactive: 1 nM 1.05% | 8.33 nM 1.55% | 100 nM 1.52% | 833.33 nM 1.03% | 10000 nM 6.96%
